Measured potencies and affinities stand elsewhere. Records with an inconclusive call do not appear. Calls of active or inactive are those of the source.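 The calls were made as follows: active = fitted half-maximal concentration no higher than twice the top tested dose, in every repeat run; inconclusive = repeat runs disagree, poor fit, or flat partial inhibition; inactive = the rest.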
These compounds were tested against Endoplasmic reticulum aminopeptidase 1 (Homo sapiens) (UniProt Q9NZ08) (assay: inhibition of human ERAP1 enzyme activity – biochemical, cherry-pick, set 2, plate reader, dose response (AID 743314)). Details: Recombinant ERAP1, Leu-AMC fluorescence, 60 min; series mostly up to 11 µM.
Chain of Endoplasmic reticulum aminopeptidase 1 (Homo sapiens) (Q9NZ08 whole entry, looked up): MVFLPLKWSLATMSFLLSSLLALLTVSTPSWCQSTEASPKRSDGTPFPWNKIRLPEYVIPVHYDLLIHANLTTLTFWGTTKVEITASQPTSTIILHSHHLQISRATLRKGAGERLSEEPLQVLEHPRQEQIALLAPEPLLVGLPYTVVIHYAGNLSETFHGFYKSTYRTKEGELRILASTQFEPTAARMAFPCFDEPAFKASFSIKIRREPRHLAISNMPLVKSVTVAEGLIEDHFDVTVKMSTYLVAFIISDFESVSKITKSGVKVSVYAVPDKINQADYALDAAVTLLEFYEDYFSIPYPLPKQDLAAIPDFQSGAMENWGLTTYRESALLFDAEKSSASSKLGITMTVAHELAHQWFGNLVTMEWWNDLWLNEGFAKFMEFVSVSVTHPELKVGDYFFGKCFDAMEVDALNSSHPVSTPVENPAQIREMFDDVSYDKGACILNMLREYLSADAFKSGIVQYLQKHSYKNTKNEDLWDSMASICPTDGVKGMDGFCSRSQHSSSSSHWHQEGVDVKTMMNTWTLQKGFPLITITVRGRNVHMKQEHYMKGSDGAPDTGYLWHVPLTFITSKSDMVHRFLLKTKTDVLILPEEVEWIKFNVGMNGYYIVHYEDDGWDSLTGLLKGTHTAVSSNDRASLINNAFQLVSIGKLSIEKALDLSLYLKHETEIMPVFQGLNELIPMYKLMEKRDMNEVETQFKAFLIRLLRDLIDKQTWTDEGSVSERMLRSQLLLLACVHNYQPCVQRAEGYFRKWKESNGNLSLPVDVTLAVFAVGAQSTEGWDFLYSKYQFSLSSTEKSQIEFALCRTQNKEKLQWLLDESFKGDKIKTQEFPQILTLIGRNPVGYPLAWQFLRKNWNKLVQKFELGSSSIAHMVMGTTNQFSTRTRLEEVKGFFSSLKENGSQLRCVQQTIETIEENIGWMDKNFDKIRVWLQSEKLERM

Compound	outcome
Cn1c(CCC(=O)Nc2cc(S(C)(=O)=O)ccc2Cl)nc2cc(S(=O)(=O)N3CCOCC3)ccc21	inactive
C[C@H](CO)N1C[C@H](C)[C@@H](CN(C)C(=O)Nc2ccccc2)Oc2ccc(NC(=O)Nc3cccc4ccccc34)cc2C1=O	inactive
O=c1cc(CN2CCOCC2)c2cc(Cl)c(O)cc2o1	inactive
O=C(C[C@H]1CC[C@H](NC(=O)C2CCOCC2)[C@H](CO)O1)NCc1ccncc1	inactive
C[C@@H]1CN([C@H](C)CO)C(=O)c2cc(NS(=O)(=O)c3ccc(Cl)cc3)ccc2O[C@@H](C)CCCCO[C@@H]1CN(C)C	inactive
Cc1ccc(S(=O)(=O)N(C)C[C@@H]2Oc3ccc(NC(=O)c4ccncc4)cc3C(=O)N([C@H](C)CO)C[C@H]2C)cc1	inactive
Cc1cccc2sc(N(CCCN(C)C)C(=O)c3ccc4ncsc4c3)nc12	inactive
O=S(=O)(O)c1ccc(N2N=C(c3ccccc3)CC2c2ccccc2)cc1 (stereo not drawn)	inactive
CCCNC(=O)C[C@H]1CC[C@@H]2[C@H](COC[C@H](O)CN2C(=O)Nc2cccc(Cl)c2)O1	inactive
COc1ccc([N+](=O)[O-])cc1NS(=O)(=O)c1cccc(C(=O)O)c1	inactive
Cc1ccc(NC(=O)C(C)OC(=O)C2CC3CCCC(C2)C3=O)cc1S(=O)(=O)N1CCOCC1 (stereo not drawn)	inactive
COc1ccc2c3c([nH]c2c1)[C@@H](CO)N(Cc1cc(F)ccc1F)CC31CN(C(=O)CN(C)C)C1	inactive
C[C@@H]1CN([C@@H](C)CO)C(=O)c2cc(NC(=O)CCN3CCOCC3)ccc2O[C@H]1CN(C)S(=O)(=O)c1ccccc1	inactive
